According to the supplement of paper PMC10338343:
± gives the standard deviation.

What was measured:
[1] = test system: MILI (PIWIL2) piRISC loaded with piRNA #1 (26 nt); assay: pre-steady-state target cleavage rate (min^-1); guide: piRNA #1 5'p-UGAGGUAGUAGGUUGUAUAGUAUCCA; higher = faster piRNA-guided slicing of the target; conditions: auxiliary factor: 500 nM mouse GTSF1
Summary of the method: (§1)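 Cleave-'n-Seq reactions paired 0.1 nM transcribed, DNA-blocked target RNA library with 1 nM active affinity-purified piRISC holding one synthetic guide, plus or minus 500 nM GTSF1 partner protein, in HEPES–potassium acetate buffer at 33 °C for 0–8 or 0–960 min. After sequencing of uncleaved targets and normalisation to depth and weakly complementary targets, the pre-steady-state cleavage rate was taken from a burst-and-steady-state fit. Three trials were pooled, and k3 was capped at 0.0001 min^-1.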

[2] = test system: EfPiwi piRISC loaded with piRNA #1 (26 nt); assay: pre-steady-state target cleavage rate (min^-1); auxiliary factor: 500 nM Ephydatia muelleri Gtsf1; guide: piRNA #1 5'p-UGAGGUAGUAGGUUGUAUAGUAUCCA; MIWI and MILI are mouse PIWI proteins and EfPiwi is from a freshwater sponge; tags in brackets are library labels; higher = faster piRNA-guided slicing of the target
Summary of the method: as §1

Sequence	pre-steady-state target cleavage rate [1]	pre-steady-state target cleavage rate [2]
GGAGAGGAUACUAUACAACCCACUACCUCA	0.0214 ± 0.0051	0.00601 ± 0.0024
GGAGACGUAUACUAUACAACCUACUACCUCA	0.193 ± 0.013	0.0356 ± 0.013
GGAGACGAUACUAUACAACGUACUACCUCA	0.0266 ± 0.0047	0.00525 ± 0.0016
GGAGACCUAUCUAUACAUCCUACUACCUCA	0.182 ± 0.018	0.00738 ± 0.0031
GGAGACGCAUACUAUACAACCUACUACCUCA	0.268 ± 0.024	0.0478 ± 0.018
GGAGACUAUACUAUACAACCUACUACCUCA	0.171 ± 0.014	0.0352 ± 0.014
GGAGACCAUACUAUACAACCUAGAUCCUCA	0.0232 ± 0.0082	0.00423 ± 0.0039
GGAGUGGAUACUAUACAACCAACUACCACA	0.00424 ± 0.0025	0.00391 ± 0.0018
GGAGACCAUACUAUACAACCUACUAGCUGA	0.0115 ± 0.0056	0.00669 ± 0.0037
GGAGAGCAUACUAUACAACCUACUACCUCA	0.188 ± 0.015	0.0285 ± 0.012
GGAGACCAUACUAUGACAACCUACUACCUCA	0.165 ± 0.017	0.00762 ± 0.0033
GGAGACCUAUGAAUACAACCUACUACCUUA	0.00551 ± 0.0022	0.00423 ± 0.0038
GGAGUGGAUACUAUUCUACCUACUACCUCA	0.19 ± 0.011	0.00571 ± 0.0035
GGAGUGGAUUCUAUACAAGCUACUACCUCA	0.228 ± 0.013	0.00371 ± 0.0019
GGAGACCAAACUAUACAACCUACUAGCUCA	0.0778 ± 0.029	0.00453 ± 0.0034
GGAGAGCAUACUAUACAACCUACUACCUGA	0.112 ± 0.017	0.00603 ± 0.0027
GGAGUGGAUACUAUACAACCACUACCUCA	0.00753 ± 0.002	0.00771 ± 0.0031
GGAGAGGAUACUUUACAACCAACUACCUCA	0.00433 ± 0.0019	0.00291 ± 0.0016
GGAGAGGAUACUACUACAACCUACUACCUCA	0.15 ± 0.016	0.00619 ± 0.0042
GGAGACGAUACUAUACAACCUUCUACCACA	0.00864 ± 0.0028	0.00454 ± 0.0022

Sequence	pre-steady-state target cleavage rate [1]	pre-steady-state target cleavage rate [2]
GGAGACCAUACUAUACAACCUACGUACCUCA	0.11 ± 0.018	0.00254 ± 0.0023
GGAGACCUAACCAUACAACCUACUACCUCA	0.12 ± 0.072	0.0143 ± 0.0069
GGAGACGAUACUAUACAACCUACCUACCUCA	0.131 ± 0.011	0.00485 ± 0.002
GGAGUGGAUAAUAUACAACCUACUACCUCA	0.168 ± 0.011	0.0105 ± 0.0047
GGAGAGGAUACUAUACAACCUACUACGUGA	0.0154 ± 0.004	0.00416 ± 0.0019
GGAGACGAUUCUAUACUACCUACUACCUCA	0.213 ± 0.011	0.00459 ± 0.0029
GGAGACCUUACUAUACCAACCUACUACCUCA	0.00685 ± 0.0036	0.00457 ± 0.0029
GGAGAGGAUAGUAUACAUCCUACUACCUCA	0.0609 ± 0.011	0.00316 ± 0.0022
GGAGACCUAUCUAUACAACCUACUACCGUCA	0.141 ± 0.019	0.00478 ± 0.0036
GGAGUGGAUUGAAUACAACCUACUACCUCA	0.0713 ± 0.0073	0.00637 ± 0.0044
GGAGUGGAUACUUUACAACCUACUACCUCA	0.174 ± 0.0092	0.00658 ± 0.0035
GGAGACGAUACUAUACUUCCUACUACCUCA	0.242 ± 0.016	0.0109 ± 0.0064
GGAGACCAUACUAUACAACCUACUACCAUCA	0.168 ± 0.027	0.0041 ± 0.0029
GGAGACCAUACUAUACAACCUACUUGCUCA	0.13 ± 0.032	0.00354 ± 0.002
GGAGACCUUACUUUACAACCUACUACCUCA	0.129 ± 0.01	0.00728 ± 0.0042
GGAGACGAUACUAUACAACCUACUCCCUCA	0.106 ± 0.017	0.00312 ± 0.00092
GGAGACCUAACUACUACAACCUACUACCUCA	0.107 ± 0.026	0.00946 ± 0.0059
GGAGACCAAACUAUACAACCUACUACCUCA	0.131 ± 0.036	0.0177 ± 0.0063
GGAGAGGAUACUAUACAACCUCCUACCUCA	0.0496 ± 0.0063	0.0065 ± 0.0026
GGAGAGGAUACUAAACAACCAACUACCUCA	0.00772 ± 0.0023	0.00246 ± 0.0017

Sequence	pre-steady-state target cleavage rate [1]	pre-steady-state target cleavage rate [2]
GGAGUGGAUAGUAUACAACCAACUACCUCA	0.0064 ± 0.0029	0.00306 ± 0.0018
GGAGACGAUACUAUACAUCCUACUACCUCA	0.289 ± 0.024	0.00772 ± 0.0032
GGAGAGGAUACUAUACAACCUACUAUCCUCA	0.0143 ± 0.0055	0.00536 ± 0.0025
GGAGACGAUACUAUGCAACCUACUACCUCA	0.21 ± 0.014	0.0141 ± 0.0066
GGAGACCAUACUACACAACCUACUACCUCA	0.215 ± 0.018	0.0182 ± 0.0078
GGAGACCUUACUAUAACAACCUACUACCUCA	0.134 ± 0.013	0.00893 ± 0.0047
GGAGAGGAUACUAUACAACGUACAACCUCA	0.0104 ± 0.0029	0.00357 ± 0.0017
GGAGAGGAUACUAAACAACCUAGUACCUCA	0.00823 ± 0.004	0.00257 ± 0.002
GGAGACCAUACUAUGCAACCUACUACCUCA	0.174 ± 0.019	0.0164 ± 0.0068
GGAGACCAAACUAUACAACCUACUUCCUCA	0.0841 ± 0.035	0.00317 ± 0.0029
GGAGAGGAUACUAAACAACCUACAACCUCA	0.119 ± 0.014	0.00196 ± 0.0019
GGAGAGGAUACUAAUCAACCUACUACCUCA	0.148 ± 0.011	0.00473 ± 0.0039
GGAGUGGCAUACUAUACAACCUACUACCUCA	0.204 ± 0.015	0.101 ± 0.029
GGAGACCUUACUAUACAUCCUAGUACCUCA	0.0856 ± 0.018	0.00256 ± 0.0016
GGAGACCUAUCUAUACAUCCUACUACCUGA	0.0957 ± 0.022	0.00459 ± 0.0036
GGAGAGGAUAGUAUACAACCUAGUACCUCA	0.0263 ± 0.008	0.00231 ± 0.002
GGAGUGGAUACUAUACAACCAACUACGUCA	0.00435 ± 0.0018	0.00367 ± 0.0011
GGAGAGGAUACUAUACAACCUAUCUACCUCA	0.128 ± 0.012	0.00568 ± 0.0029
GGAGACCAAACAAUACAACCUACUACCUCA	0.0678 ± 0.024	0.00594 ± 0.0054
GGAGACCAUACUUUACAACCUAGUACCUCA	0.119 ± 0.025	0.00535 ± 0.0043
